# This is a sample that favours compounds with a hit; in the whole collection about 2.7% have one here.
# Nrf2 ARE act = qHTS of Nrf2 Activators; AREc32 ARE-luciferase reporter (MCF7-derived line), luminescence, 24 h; Potency, µM (series often up to 46.1 µM), inactives show top-dose activation, hits mostly activators; actives 0.31% (n = 410,000); further: potency means the concentration at half of the fitted maximal effect; % of control where 0% means no effect; nearly all actives have a fitted effect of over 65% in size
#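 For detection, Steady-Glo was added and plates sat 30 min at RT; before that, AREc32_Fluc cells grown overnight in OPTI-MEM/5% FBS had been treated with 23 nL compound for 24 hr at 37 deg C.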
# 12-LOX inh = Primary qHTS assay for inhibitors of human arachidonate 12S-lipoxygenase (ALOX12): Round 2; purified 12hLO, xylenol orange hydroperoxide absorbance; Potency, µM (series often up to 108 µM), for inactives: top-dose activity change, negative = inhibition, hits mostly inhibitors; actives 1.1% (n = 580,000); AID 1671190, 2021; further: potency means the concentration at half of the fitted maximal effect; on the % scale 0 is the no-effect control and ±100 the full control effect
#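 Hydroperoxide product was detected by ferrous iron/xylenol orange as the 573 to 405 nm absorbance ratio. Arachidonic acid at 40 uM (final) was turned over for 30 min at room temperature by 150 nM human 12hLO, pH 7.0 Hepes buffer, after 15 min compound preincubation.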
# Nrf2 inh = Nrf2 qHTS screen for inhibitors; actives 2.1% (n = 360,000); A549 ARE-Fluc reporter, luciferase luminescence, 18-24 h; Potency, µM (highest dose often 46 µM), for inactives: top-dose activity change, negative = inhibition, hits mostly inhibitors; further: potency means the concentration at half of the fitted maximal effect; on the % scale 0 is the no-effect control and ±100 the full control effect; nearly all actives have a fitted effect of over 60% in size
#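 Reporter: ARE-Fluc in A549. Exposure: 18-24 h, 37 °C, 5% CO2, 5% FBS OPTI-MEM. Readouts: fluorescent cytotoxicity (CellTiter-Fluor), then luminescent Nrf2 signal after BugLite.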
# LDHA block = qHTS assay for inhibitors of human lactate dehydrogenase; L-lactate dehydrogenase A chain (Homo sapiens), P00338; activity change, % (values are at about 110 or 230 µM); actives 0.15% (n = 480,000); purified LDHA, NADH/diaphorase-resazurin fluorescence; active compounds read low; in the data active means activity change below about -30%; inconclusive means mostly about -25% to -30%;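 further: plate controls were DMSO wells for no effect and wells without enzyme for full effect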
#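 Human LDH5 (2 nM) was incubated with 0.06 mM NADH and 0.2 mM pyruvate for 5 min at room temperature in Tris pH 7.4. Remaining NADH was coupled through diaphorase/resazurin, and resorufin fluorescence was read at 0 and 20 min.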
# mIDH1 inhibitor = qHTS for Inhibitors of mutant isocitrate dehydrogenase 1 (IDH1): qHTS. IDH1-R132H enzyme, NADPH consumption, diaphorase/resazurin fluorescence. Potency, µM (doses to about 76.6 µM), for inactives: top-dose activity change, negative = inhibition, usual class: inhibitors. actives 0.093% (n = 390,000); further: potency means the concentration at half of the fitted maximal effect; on the % scale 0 is the no-effect control and ±100 the full control effect; nearly all actives have a fitted effect of over 65% in size
# Target sequence (O75874 whole entry R132H, stated change not applied): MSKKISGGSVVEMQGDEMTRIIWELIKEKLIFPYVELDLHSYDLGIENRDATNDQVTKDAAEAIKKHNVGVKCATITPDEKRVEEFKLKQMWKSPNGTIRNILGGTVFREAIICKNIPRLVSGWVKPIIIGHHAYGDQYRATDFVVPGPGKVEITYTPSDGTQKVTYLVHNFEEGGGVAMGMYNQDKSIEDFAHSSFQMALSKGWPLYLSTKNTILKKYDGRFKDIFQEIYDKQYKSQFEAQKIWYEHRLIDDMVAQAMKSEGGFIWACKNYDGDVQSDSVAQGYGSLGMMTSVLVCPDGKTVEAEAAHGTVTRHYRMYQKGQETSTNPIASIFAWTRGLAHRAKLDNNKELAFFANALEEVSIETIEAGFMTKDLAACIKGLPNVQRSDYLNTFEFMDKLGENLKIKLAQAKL
#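 IDH1-R132H (0.5 ug/mL) preincubated 30 min with compound, then NADPH (0.016 mM) and alpha-KG (2 mM) added; 80 min at RT, pH 7.5. Remaining NADPH coupled via diaphorase/resazurin to fluorescence (540/590 nm); concentration-response curves normalized to no-enzyme control.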
# A549 tox = Nrf2 qHTS screen for inhibitors: counterscreen for cytotoxicity. A549 ARE-Fluc cells, CellTiter-Fluor viability, 18-24 h. Potency, µM (highest dose often 46 µM), inactives show at the highest dose activity change, negative = cytotoxicity, hits mostly inhibitors. actives 0.16% (n = 390,000). AID 504648, 2011; further: potency means the concentration at half of the fitted maximal effect; on the % scale 0 is the no-effect control and ±100 the full control effect
#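 Cytotoxicity counterscreen: CellTiter-Fluor fluorescence was measured in A549 ARE_Fluc cells after 18-24 h of compound exposure in a concentration series. The subsequent BugLite luminescent read reports ARE-luciferase activity.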
# * marks the source's active call; other numbers are inactive results; ? = inconclusive; . = no result shown; [ ] = another dose, or the depositor's remark. Unless noted, the call rests on the fitted dose curve; in most records, active means well fitted curve in the direction sought with a large enough effect; inconclusive means small, poorly fitted or top-dose-only effect, or another doubt; inactive means no such curve, though single readings can be large; an effect the other way counts as inactive or inconclusive.
SMILES,Nrf2 ARE act,12-LOX inh,Nrf2 inh,LDHA block,mIDH1 inhibitor,A549 tox
CCOC(=O)C(O)(c1ccc(N(C)C(=O)COc2ccccc2)cc1)C(F)(F)F (stereo not given),0.0%,3.7%,-8.4%,-14.4,7.4%,-1.4%
CCNC(=O)NC[C@H]1C[C@@H]2CCN1C[C@@H]2c1cc(-c2ccc3ccccc3c2)nn1C,.,12.4%[176 µM],.,.,.,.
Cc1[nH]nc2c1C(c1ccc(-c3ccc(Cl)cc3)o1)SCC(=O)N2 (stereo not given),.,?,.,22.0,.,.
Cc1nn(CCC#N)c2c1P(=S)(N1CCCC1)OC(c1ccc(F)cc1)=N2 (stereo not given),0.2%,22.4µM*,-13.7%,-1.6,3.6%,-7.4%
CN(C)S(=O)(=O)c1ccc(C(=O)NNc2nc(-c3ccccc3)c3cc(Br)ccc3n2)cc1,5.0%,16.2%,13µM*,-1.4,-2.5%,-20.3%
CC(C)NC(=O)N1C[C@@H]2C[C@H](C1)c1ccc(C3CCCCC3)c(=O)n1C2,.,31.6µM*,.,.,.,.
C#C[C@H]1CN2CC[C@H]1C[C@@H]2CNC(=O)c1ccc2c(c1)OCO2,.,138.4%[176 µM],.,.,.,.
C=CCN(C)C[C@H]1CN2CC[C@H]1C[C@@H]2CNS(C)(=O)=O,.,15.8%[176 µM],.,.,.,.
CN(C)C(=O)O/N=C(\N)COc1ccc(C(C)(C)C)cc1,-4.3%,0.0%,?,1.0,7.3%,20.6µM*
CCOc1cc2c(cc1OCC)-n1cccc1C(c1ccc(C(C)C)cc1)NC2 (stereo not given),8.7%,?,23.1µM*,-1.2,1.9%,?
COc1ccc2c(c1)C1(CCN(C(=O)c3cccc(C)c3)C1)C(=O)N2C (stereo not given),.,-2.0%,.,.,.,.
CC(C)c1ccc(NC(=O)N2C[C@H]3C[C@@H](C2)c2cccc(=O)n2C3)cc1,0.1%,28.0%,2.6%,-10.5,3.5%,12.1%
C[N+]12CCC(CC1)C(C(O)(c1ccccc1)c1cccs1)C2 (stereo not given),0.4%,44.7µM*,3.4%,-36.3*,-3.7%,-2.0%
C[n+]1c2ccccc2nc2ccc(NCCO)cc21,0.2%,6.3%,?,40.2,17.7%,16.4µM*
OCc1cccc[n+]1CCc1ccccc1,-0.1%,?,7.31µM*,0.3,1.3%,-1.7%
COc1ccc(-c2cc([C@H]3CN4CC[C@H]3C[C@@H]4CNS(=O)(=O)c3ccc(C)cc3)n(C)n2)cc1OC,.,27.2%,.,.,.,.
O=C1NC2(Cc3ccccc31)CN(Cc1cccnc1)C2,.,0.6%[12.5 µM],.,.,.,.
COC(=O)C1=C(c2ccc(-c3ccccc3)c(F)c2)C[C@@H]2CC[C@H]1N2C(=O)NC1Cc2ccccc2C1,4.1%,3.0%,?,-1.6,-0.2%,-18.6%
COCCNC(=O)N1[C@H]2CC[C@@H]1C(C(=O)OC)=C(c1ccc(-c3ccccc3)c(F)c1)C2,4.9%,30.3%,18.4µM*,0.0,0.8%,-3.1%
CN(Cc1ccccc1)C(=O)c1ccc(NC(=O)C2CCN(C(=O)OC(C)(C)C)CC2)cc1,3.0%,-9.6%,16.4µM*,0.6,-2.4%,-5.0%
NC1(C(=O)O)CCCc2ccc(N(CCCl)CCCl)cc21 (stereo not given),0.1%,-12.8%,-1.3%,-1.8,-11.8%,-10.1%
COC(=O)C1=C(c2ccc(OC)c(OC)c2)C[C@@H]2CC[C@H]1N2C(=O)NCCOc1ccccc1,-0.2%,9.4%,0.7%,-0.5,-7.3%,-1.3%
CC(=O)c1c(C)[nH]c(C(=O)C(C)NC(C)c2ccccc2F)c1C (stereo not given),.,?,.,5.3,.,.
